Compounds with a hit are over-represented: about 1.3% of the library has one in this group of screens.
CRFBP-R2 block: antagonists of CRF-BP/CRF-R2 complex, primary screen, cell-based, HEK293, calcium dye fluorescence, uHTS | AID 588475, 2011 | inhibition, % at 11.8 µM | 350,000 compounds, 0.59% hits | CRF-induced calcium fluorescence;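 active = inhibition of the ligand-induced calcium signal above about 50% at the single tested concentration, limit read from the data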
RTF Ca sens act: cardiac RTF calcium sensitivity activators, primary screen, biochemical, IANBD-TnC fluorescence, EC20 calcium | Troponin I, cardiac muscle (Homo sapiens) + Troponin T, cardiac muscle (Homo sapiens) + … | 340,000 compounds, 0.24% hits | activation, % at 7.2 µM | IANBD-labeled TnC RTF fluorescence at EC20 calcium; 0% EC20 calcium, 100% full calcium;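 active = activation above the mean over all tested compounds plus 3 SD, cut at about 30% in these data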;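 note: rise in fluorescence read as greater calcium sensitivity of cardiac thin filaments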
CRFBP-R2 agonist: agonists of CRF-BP/CRF-R2 complex, primary screen, cell-based, HEK293, calcium dye fluorescence, uHTS; 350,000 compounds, 0.46% hits; activation, % at 13.2 µM; calcium dye fluorescence (FLIPR); percent of saturating CRF peptide response; CRF-binding protein / CRF receptor 2 complex (human);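 active = activation of at least 50%, plus an integration ratio under a set limit after plate pattern correction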
RTF Ca sens inh: cardiac RTF calcium sensitivity inhibitors, primary screen, biochemical, IANBD-TnC fluorescence, EC70 calcium; inhibition, % at 7.15 µM; IANBD-labeled cardiac RTF, Ca2+ fluorescence; 340,000 compounds, 0.12% hits; Troponin I, cardiac muscle (Homo sapiens) + Troponin T, cardiac muscle (Homo sapiens) + …;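 active = inhibition above the mean inhibition of all tested compounds plus 3 SD, cut at about 17% in these data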;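 note: assay run at fixed EC70 calcium of 1.6 mM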
Of the large screens only hits and unclear results are named; the others gave an inactive call.

COc1ccc2cc(C(=O)N/N=C/c3sc4ccccc4c3O)ccc2c1	RTF Ca sens act 109, CRFBP-R2 agonist 166
CCOCCCN(CC(=O)NC1CCCC1)C(=O)C(=O)Nc1ccc2c(c1)OCCO2	CRFBP-R2 block 97.2
COc1ccc(NC(=O)CCSCCc2ccccn2)cc1OC	none
COCCCn1c(SCC(=O)NCc2ccco2)nc2sc3c(c2c1=O)CCC3	none
O=c1ccc2cc(S(=O)(=O)NCc3ccccc3)ccc2[nH]1	CRFBP-R2 block 99
COc1ccc(C(=O)NNC(=O)c2ccc(C(C)(C)C)cc2)cc1	none
COc1cccc(/C=N/Nc2nc3ccccc3[nH]2)c1O	none
O=C(NCc1ccc(F)cc1)c1cccc2c1C(=O)c1ccc(N3CCC(N4CCCCC4)CC3)cc1S2(=O)=O	none (no result: RTF Ca sens act, RTF Ca sens inh)
CC(CCc1ccco1)NC(=O)c1cccc2c1C(=O)N(C1CCCCC1)C2 (stereo not given)	CRFBP-R2 block 51
COc1ccc(/C(C)=N/NC(=O)c2ccc(NS(=O)(=O)c3cccs3)cc2)cc1	none
Cc1ccccc1Cn1cccc1/C=C1/C(=N)N2C=CSC2=NC1=O	CRFBP-R2 block 55
C/C(=N\NC(=O)c1cccc(C)c1O)c1ccc(NC(=O)Cc2ccccc2)cc1	none
Cn1ccc(C(=O)Nc2sc3c(c2C(N)=O)CCCCC3)n1	CRFBP-R2 block 78
COc1ccc(N=C2C(=O)Nc3c(C)cccc32)cc1	CRFBP-R2 block 93.6
CCOC(=O)c1c(-c2ccccc2)oc2ccc(OC(C)C(=O)O)cc12 (stereo not given)	CRFBP-R2 block 52
CCCCNC(=O)COC(=O)c1c2c(nc3ccccc13)/C(=C\c1cccs1)CC2	RTF Ca sens act 37
CNC(=O)c1c(NC(=O)c2ccc(S(=O)(=O)N3CCCCC3)cc2)sc2c1CCN(C(C)C)C2	none
CCCCOC1CC(c2ccc(OCc3ccc(OC)cc3)c(OC)c2)N(C)O1 (stereo not given)	CRFBP-R2 block 89
CCc1cccc(CC)c1NC(=O)CN1CCc2cc(OC)c(OC)cc2C1	none (no result: CRFBP-R2 block, CRFBP-R2 agonist)
CC(C)(C)OC(=O)C[C@H]1C/C=C\C[C@H](CC(=O)N(CCO)Cc2ccccc2)C(=O)N[C@H](C(C)(C)C)COC1=O	none
O=C(CSC1=NS(=O)(=O)c2cc(Cl)ccc2N1)c1ccc(Cl)cc1	none
O=C(O)C(c1ccccc1)C1(O)CC2CCC1C2 (stereo not given)	none
O=C(N/N=C/c1sc2ccccc2c1O)c1cccc2ccccc12	none
COc1ccc(N=C2NC(=O)S/C2=C\c2ccc(N(C)C)cc2)cc1	RTF Ca sens act 174, CRFBP-R2 agonist 98
CCN1C(=O)/C(=C/C=C2/Sc3ccccc3N2CCO)SC1=S	none
COc1cc(-c2cc(C(=O)Nc3c(Cl)cc(Cl)cc3Cl)c3ccccc3n2)cc(OC)c1OC	none
O=S(=O)([N-]c1nc2ccccc2nc1-[n+]1ccc(-c2ccncc2)cc1)c1ccccc1	RTF Ca sens act 51, CRFBP-R2 agonist 224
S=c1[nH]c2ccccc2n2c(=S)[nH]nc12	CRFBP-R2 block 55
O=C(O)CCCN1C(=O)/C(=C\c2ccc(-c3nc4ccccc4s3)o2)SC1=S	CRFBP-R2 agonist 109
CC(SCc1ccccc1)C(=O)Nc1ccc(F)cc1 (stereo not given)	none
NNC(=O)c1oc2ccccc2c1-n1cccc1	none
COc1ccc(NC(=O)CCCCC(=O)Nc2ccc(OC)cc2OC)c(OC)c1	CRFBP-R2 block 59
CC(Nc1ccc(Cl)cc1)C(=O)NN (stereo not given)	none
O=C(OC1CCCCC1=O)c1cc(Cl)ccc1[N+](=O)[O-] (stereo not given)	none
CC(C)N1CCc2c(sc(NC(=O)CCc3ccccc3)c2C(N)=O)C1	CRFBP-R2 agonist 62.4
Oc1[nH]c2ccccc2c1N=Nc1ccc(F)cc1	RTF Ca sens act 34.1, CRFBP-R2 agonist 62.3
COc1ccccc1CNC(=O)COC(=O)c1cnc(C)cn1	none (no result: RTF Ca sens act, RTF Ca sens inh)
O=C(Nc1ccccc1)c1ccccc1C(=O)N1CCCCC1	none
